# Giardia FBPA inh: Giardia lamblia aldolase inhibition. A8B2U2. purified Giardia FBPA. Potency, µM (doses to about 59.6 µM), usual class: inhibitors. hit rate 0.71% among 290,000. AID 2451; further: nearly all actives have a fitted effect of over 55% in size
# Target sequence (A8B2U2 whole entry, looked up): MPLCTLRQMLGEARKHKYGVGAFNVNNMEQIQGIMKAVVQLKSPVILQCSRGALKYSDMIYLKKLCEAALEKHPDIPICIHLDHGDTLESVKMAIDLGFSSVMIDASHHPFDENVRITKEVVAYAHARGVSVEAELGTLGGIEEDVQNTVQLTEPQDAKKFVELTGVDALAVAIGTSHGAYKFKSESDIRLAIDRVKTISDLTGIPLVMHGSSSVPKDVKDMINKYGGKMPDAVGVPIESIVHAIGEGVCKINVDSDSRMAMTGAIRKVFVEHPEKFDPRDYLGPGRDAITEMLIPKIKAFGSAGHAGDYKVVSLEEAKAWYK
#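 40 nM FBPA preincubated 10 min at RT with compound (up to 57.5 uM final), then substrate plus GAPDH/TPI/NAD/arsenate coupling and diaphorase/resazurin added. Fluorescence read after 20 min at RT, 525/598 nm.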
# Vaccinia mCherry: inhibitors of vaccinia virus infection (mCherry reporter signal). Vaccinia virus mCherry reporter infection, fluorescence. Potency, µM (top dose mostly 36.5 µM), usual class: inhibitors. hit rate 0.63% among 310,000. AID 720579; calls by dose curve; tested in A549 cells; further: nearly all actives have a fitted effect of over 35% in size
# FMDV inh: antivirals against foot and mouth disease virus. hit rate 1.2% among 410,000. Potency, µM (doses to about 57.9 µM), actives largely listed as inhibitors. AID 1159524. FMDV antiviral cell-based qHTS; calls by dose curve; tested in HEK293T cells; further: read-out not given here; nearly all actives have a fitted effect of over 45% in size
# Vaccinia Venus: vaccinia inhibition (Venus reporter); Vaccinia virus Venus reporter expression, fluorescence; Potency, µM (doses to about 36.5 µM), hits mostly inhibitors; hit rate 0.46% among 330,000; calls by dose curve; tested in A549 cells; further: nearly all actives have a fitted effect of over 30% in size
# HCV inhibitor: blocks hepatitis C virus | Potency, µM (highest dose often 41.8 µM), hits mostly inhibitors | Huh7.5.1 HCVcc-Cre infection, luciferase reporter, 44 h | hit rate 3.4% among 340,000
#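 1,000 cells/well; 4 h culture; + compound; + HCVcc-Cre (~0.5 moi); 44 h; luciferase substrate, RT 15 min; read 15 sec.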
# HCMV inh: human cytomegalovirus inhibition; activity change, negative = inhibition, % at 57.5 µM; AID 1259415; hit rate 4.5% among 410,000; HFF cells, HCMV-luciferase reporter, 72 h; hits give low values; in the data active means activity change below about -60%; inconclusive means no clear call, values can overlap the other calls; inactive means above about -39%
#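 HFF cells seeded 16 h at 37C, treated with compounds, infected with luciferase-reporter HCMV at MOI 1 PFU/cell; luciferase read at 72 h post infection, normalized to buffer-only and Salinomycin controls.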
# A number is an active result; – = inactive; ? = inconclusive; · = no result given; [ ] = remark or other dose. The list is not random: actives were taken first. Their share in the collection is about 7.5%. Unless noted, the call rests on the fitted dose curve; in most records, active means well fitted curve in the direction sought with a large enough effect; inconclusive means small, poorly fitted or top-dose-only effect, or another doubt; inactive means no such curve, though single readings can be large; an effect the other way counts as inactive or inconclusive.
SMILES,Giardia FBPA inh,Vaccinia mCherry,FMDV inh,Vaccinia Venus,HCV inhibitor,HCMV inh
COC(=O)c1ccc(C2C(C(=O)c3ccco3)=C(O)C(=O)N2CC2CCCO2)cc1 (stereo not given),·,–,–,–,–,–
CS(=O)(=O)c1nc(-c2cccs2)cc(C(F)(F)F)n1,–,·,·,·,·,·
Cc1ccc(S(=O)(=O)N2CCOCC2)cc1NC(=O)CNC(C)c1ccccc1 (stereo not given),·,–,–,–,–,–
CCCCS(=O)(=O)N1CCc2nc(COc3ccccc3)c3c(c2C1)CO[C@@H](C)C3,–[12.9 µM],·,·,·,·,·
COc1ccc(N(CCCN2C(=O)c3cccc4cccc(c34)C2=O)C(=O)c2cccc(OC)c2)cc1,–,?,–,–,11µM,–
CC1CCN(CC(=O)N2CCCc3c2c(=O)oc2ccc(OCc4ccccc4)cc32)CC1,–,–,?,–,?,–
COC(=O)CN1C(=O)S/C(=C/c2ccc(N3CCCCC3)o2)C1=O,?,·,–,·,?,-103.9
COc1ccc(CN(C(=O)c2snc(C(N)=O)c2N)C(C(=O)NC2CCCC2)c2ccco2)cc1 (stereo not given),–,–,–,–,–,–
c1ccc(CCNc2nc(-c3ccncc3)nc3ccccc23)cc1,–,–,?,–,12.6µM,-71.1
O=C1CC(c2ccc(OCCCCCOc3ccc(C4CC(=O)NC4=O)cc3)cc2)C(=O)N1 (stereo not given),–,–,28µM,–,?,–
CCCOCc1cc(CN2CCN(c3cccc(Cl)c3)CC2)c(O)c2ncccc12,·,2.82µM,–,–[7.34 µM],·,-96.7
COC(=O)c1cc2occc2n1CC(=O)Nc1cccc(SC)c1,·,–,–,–,·,–
CCOc1c(Br)cc(/C=N\NC(=O)c2ccccc2)cc1OC,–,–,–,–,?,-63
C[C@@]12C=Cc3occc3[C@H]1CC[C@]13CC(=O)[C@@H](CC[C@H]12)C3,–,·,·,·,·,·
Cc1cc(C)cc(N2CC(O)=C(c3nc4ccccc4c(=O)[nH]3)C2=N)c1,–,–,–,–,22.4µM,–
CCC(NC(=O)CCl)c1ccc(C)cc1 (stereo not given),–,–,?,–,–,-78
O=C(COc1cccc(C(F)(F)F)c1)Nc1ccc(S(=O)(=O)N2CCCCC2)cc1,·,–,?,–,25µM,–
Cc1c(Cl)cccc1NC(=S)NC(=O)c1cncc(Br)c1,·,–,–,–,–,-65
COc1ccc(-c2sc3cc4c(cc3c2C#CCO)OCO4)cc1,·,–,–,?,11µM,–
CCc1ccccc1Nc1nc(N)nc(COC(=O)c2cccn2C)n1,–,·,–,·,?,-64.7
COc1cccc(-c2ccc3ncnc(NCc4cccc(C)c4)c3c2)c1,·,·,–,·,·,-85.6
COc1ccccc1N/N=C/c1ccc2c(c1)OCO2,–,·,–,·,–,-71
CSc1cccc(NC(=O)c2cnn(-c3ccc(F)cc3)c2-n2cccc2)c1,·,–,?,–,·,–
Cc1ccc(NCCC(=O)c2cccs2)cc1,–,·,–,·,–,–
COc1ccc2nc(Sc3c([N+](=O)[O-])nc(C)n3Cc3ccccc3)[nH]c2c1,–,·,16µM,·,?,–
SMILES,Giardia FBPA inh,Vaccinia mCherry,FMDV inh,Vaccinia Venus,HCV inhibitor,HCMV inh
CCOc1ccc2c(c1)c(=O)c(S(=O)(=O)c1ccccc1)cn2CC(=O)Nc1ccccc1OC,·,–,–,–,·,–
CCOC(=O)[C@]12CCCC=C1N(CCC1=CCCCC1)C(=O)[C@H](CC(=O)NCc1ccc(OC)c(OC)c1)C2,·,?,–,?,·,–
COc1cc(OC)cc(C(=O)Nc2ccc(-n3cnnn3)c(C)c2)c1,–,–,·,–,7.1µM,–
CCCCn1c(-c2nonc2NC(=O)c2ccccc2Cl)nc2ccccc21,·,·,?,·,–,-77
O=C(CCl)Nc1cccc(S(=O)(=O)NC2=NCCC2)c1,–,·,–,·,13µM,-100
C=C1C(=O)O[C@@H]2C[C@@H](C)[C@@H]3C=CC(=O)[C@@]3(C)[C@@H](OC(C)=O)[C@H]12,–,11.2µM,3.16µM,7.94µM,2.82µM,-99.2
COc1ccc(C(=O)Nc2nc3c(s2)Cc2cc(OC)ccc2-3)cc1,·,–,10µM,–,13µM,?
COc1ccc(/C=N/NC(=O)c2ccc(O)cc2)cc1CN1CCCc2ccccc21,–,–,40µM,–,?,–
CCN(CC)S(=O)(=O)c1ccc(C(=O)Nc2cc(S(=O)(=O)N3CCOCC3)ccc2O)cc1,·,·,–,·,–,–
Nc1nc2c(c(=O)[nH]1)C(c1ccccc1)C1=C(N2)c2ccccc2C1=O (stereo not given),–,·,–,·,–,–
CN1c2ccccc2N(C)C1(C)c1ccccc1,?,–,–,–,–,-92.8
COC(=O)c1cc2sc(C)cc2n1CC(=O)Nc1ccc(C)cc1Cl,·,–,–,–,·,–
c1cc(C2OCCO2)cs1,·,–,–,–,·,–
CCCn1c(/N=C/c2ccccc2O)nc2ccccc21,–,–,–,–,–,–
COc1ccc(S(=O)(=O)Nc2ccc(F)cc2)cc1N(C)S(=O)(=O)c1ccc(Cl)cc1,–,?,·,?,?,-71.8
O=C(O)c1cccc(NC(=O)c2cc(S(=O)(=O)N3CCOCC3)cs2)c1,–,–,–,–,–,–
CCOC(=O)CCS(=O)(=O)c1nc(-c2ccccc2)cc(C(F)(F)F)n1,–,11µM,20µM,?,10µM,·
CCc1nc2c(OCCC3CCCCC3)cccn2c1N(C)C(=O)CC(C)C,·,–,?,–,·,–
COc1ccc(C)cc1NC(=O)CC1COc2ccccc2O1 (stereo not given),–,–,–,–,–,-61.5
O=C(CSc1nnnn1-c1ccc(O)cc1)Nc1cccc(S(=O)(=O)N2CCCC2)c1,–,·,–,–,?,-73
CC(C(=O)c1ccc(-c2ccccc2)cc1)[n+]1cccc(NC(=O)c2ccccc2)c1 (stereo not given),–,–,–,–,–,-99
Nc1ccc(C(=O)OCCCc2nc3cc4ccccc4cc3[nH]2)cc1,?,·,–,·,–,?
COc1ccc(CC(=O)NCC(c2ccc(N(C)C)cc2)N2CCOCC2)cc1 (stereo not given),·,–,–,–,·,–
CCN1CCN(c2ccc(NC(=O)c3ccc4c(c3)[nH]c(=O)n4Cc3ccc(F)cc3)cc2)CC1,–,–,–,–,7.08µM,?

# Assay outcomes deposited in PubChem by National Center for Advancing Translational Sciences (NCATS).
